# AMPAR-TARP mod – modulators of AMPA receptor GluA2-stargazin complexes | HEK293 GluA2+stargazin, membrane potential dye (FDSS), glutamate EC50; hits were called plate by plate, in both directions | calls only at 30 µM | hit rate 3.5% among 40,000;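 active = any of four per-well response measures lying three or more SD from its plate-wide compound average, in either direction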
# GIRK2 activator – Activates human GIRK2-containing potassium channels; P48051; HEK293 GIRK2/NPY4 cells, thallium flux fluorescence; activation (% efficacy), % for hits at 37.5 µM; 34,000 tested, under 10 active;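 active = primary screen hit, no activity in plain HEK293 cells, and in GIRK2-only cells above 5% efficacy rising with concentration; inactive = the rest, including fluorescent compounds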;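 note: efficacy is normalized control-subtracted fluorescence 15 s after thallium addition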
# Target sequence (P48051 whole entry, looked up): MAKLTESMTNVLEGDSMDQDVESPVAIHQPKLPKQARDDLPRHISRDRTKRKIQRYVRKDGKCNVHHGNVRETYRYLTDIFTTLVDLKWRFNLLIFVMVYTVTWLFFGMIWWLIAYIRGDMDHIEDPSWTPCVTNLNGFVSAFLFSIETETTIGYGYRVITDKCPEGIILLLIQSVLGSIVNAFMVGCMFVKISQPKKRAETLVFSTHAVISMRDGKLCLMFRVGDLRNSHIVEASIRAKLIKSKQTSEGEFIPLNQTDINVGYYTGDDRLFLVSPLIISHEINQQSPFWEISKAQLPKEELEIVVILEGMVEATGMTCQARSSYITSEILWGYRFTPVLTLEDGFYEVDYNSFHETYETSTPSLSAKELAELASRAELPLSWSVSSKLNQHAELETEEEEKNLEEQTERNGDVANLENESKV
# * = called active by the depositor; i = inactive; x = no result shown; + = active, no number; ! = a repeat was not active. Many of the other results were omitted from the sample, so hits are more common in it than they were.
SMILES,AMPAR-TARP mod,GIRK2 activator
CC1CN(S(=O)(=O)c2ccc3ccccc3c2)CCN1S(=O)(=O)c1ccc2ccccc2c1 (stereo not given),i,x
CC(C)Cn1c(-c2ccc([N+](=O)[O-])cc2)nc2c(c(=O)c3ccccc3n2C)c1=O,+,x
COc1cc(S(=O)(=O)Nc2cc(Cl)ccc2O)c(OC)cc1C,i,i
O=S(=O)(c1cccc(C(F)(F)F)c1)N1CCN(c2ccc(-c3ccco3)nn2)CC1,i,i
C=CCN1CC(c2nc3ccccc3n2Cc2ccc(C(C)(C)C)cc2)CC1=O (stereo not given),i,x
CNc1nn(CC(=O)Nc2cc(Cl)ccc2OC)c(N)c1-c1nc(-c2ccc(C)cc2)no1,i,i
COc1ccccc1-c1coc2cc(OCc3ccc(F)cc3)ccc2c1=O,i,x
CCOC(=O)CN1CCN(c2nc3c(c(=O)[nH]c(=O)n3C)n2CCc2ccccc2)CC1,+,x
Cc1ccccc1-c1cc(C(=O)Nc2ccccc2C(N)=O)c2ccccc2n1,i,x
O=C(CCn1nc(-c2ccc(Cl)cc2)c2ccccc2c1=O)NC1CCCCC1,+,x
CCNc1cc(C)nc(NCCNC(=O)Nc2cc(Cl)ccc2OC)n1,i,i
CSc1ccc(CC(=O)Nc2cccc(C)n2)cc1,i,x
O=C1c2cc(NC(=O)C3(c4cccs4)CCCC3)ccc2OCCC2CCCCN12 (stereo not given),+,i
CCOc1cn(-c2ccc(F)cc2)nc1C(=O)N1CC(C)CC(C)C1 (stereo not given),+,i
O=C(Cc1nnc(-c2cccc(F)c2)o1)NCc1cccc(C(F)(F)F)c1,x,i
COc1ccc(C(=O)Oc2c(S(=O)(=O)c3ccc(C)cc3)c(C)nn2C(C)(C)C)cc1OC,+,x
O=C(O)CCC(=O)N1CCCCCC1,i,x
COc1ccc(-c2csc(NC(=O)c3ccc(SC(C)C)cc3)n2)c(OC)c1,+,x
CCOC(=O)C1CCN(C(=S)Nc2ccccc2OC)CC1,+,x
O=C(CSc1ncc(S(=O)(=O)c2ccc(Br)cc2)c(=O)[nH]1)Nc1ccccc1F,+,x
CCOC(=O)Cn1c(=O)c2c(nc3n2CCCN3c2ccc(OC)cc2OC)n(C)c1=O,i,x
CC(C)(C)N1CC(c2nc3ccccc3n2CCOc2ccccc2)CC1=O (stereo not given),i,x
O=C(Cn1cc(-c2nnc(-c3ccco3)o2)c2ccccc21)Nc1ccccc1,i,i
CC(=O)Nc1ccc2nc(NC(=O)c3cc(C)no3)sc2c1,i,i
CCOC(=O)c1ccccc1NC(=O)CN1CCC(c2nnc(-c3ccco3)o2)CC1,+,i
SMILES,AMPAR-TARP mod,GIRK2 activator
Cc1cc(C)cc(C(=O)Nc2cc(C3CC3)nn2-c2nc(C(C)C)cc(=O)[nH]2)c1,i,i
Cc1ccc(S(=O)(=O)NCCn2nc(C)c(Cl)c2C)c(C)c1,+,i
Cc1cc(C(C)(C)C)cc(S(=O)(=O)Nc2c(C)n(C)n(-c3ccccc3)c2=O)c1C,+,x
CCn1c(=O)c(C(=O)NCc2ccc(C)cc2)cc2cccnc21,i,i
O=C(C1CCCC1)N(CC1CCCO1)c1nc2c(Cl)cccc2s1 (stereo not given),i,i
COc1ccc(-c2ccc(=O)n(CCCC(=O)Nc3ccccc3C(F)(F)F)n2)cc1,i,i
COc1ccc(CCC(=O)Nc2cc(-n3c(C)nc4ccccc4c3=O)ccc2F)cc1,i,i
Cc1ccc(N2C(=O)CCS2(=O)=O)cc1S(=O)(=O)N1CCc2ccccc2C1,i,i
Cn1c(=O)[nH]c(=O)c2c1nc(N1CCN(CC(N)=O)CC1)n2Cc1cccc(Cl)c1,i,x
Cc1ccc(S(=O)(=O)N(CC(O)CNCCC(=O)O)c2ccc(F)cc2)cc1 (stereo not given),i,i
O=C(NCC(c1ccco1)N1CCOCC1)NC1CCCCC1 (stereo not given),i,i
COc1cccc(NC(=O)NCCOc2ccc3nnc(-c4ccccc4)n3n2)c1,i,i
Cc1ccc(CNC(=O)C(=O)Nc2c3c(nn2-c2ccc(C)cc2)CSC3)cc1,i,i
Cn1c(=O)c2c(SCC(=O)NCCc3ccccc3)ccnc2n(C)c1=O,i,i
COc1cn(CC(=O)NC2CCCCC2)c(CSc2ccccc2)cc1=O,+,x
Cc1ccc(-c2ccc(=O)n(CCCNC(=O)c3c(F)cccc3Cl)n2)cc1,i,i
CCc1nnc(NS(=O)(=O)c2ccc(NC(=O)c3ccc(S(=O)(=O)N(C)C)cc3)cc2)s1,i,x
Cc1ccc(CN2C(=O)N(c3ccc(C)c(Cl)c3)C3CS(=O)(=O)CC32)cc1 (stereo not given),i,i
CC(C)(C)c1ccc(C(=O)N2CCC3(CC2)CC(=O)c2ccccc2O3)cc1,i,x
Cc1cc(NC(=O)C(=O)NCC(c2cccs2)N2CCOCC2)c2ccccc2n1 (stereo not given),+,x
CCCOc1cn(-c2ccc(F)cc2)nc1C(=O)NCCc1ccccc1,i,i
CC(C)(C)N1CC(c2nc3ccccc3n2Cc2ccccc2)CC1=O (stereo not given),+,x
CCN1CCN(C(=O)CCn2c(=S)[nH]c3ccccc3c2=O)CC1,i,x
COc1ccc(Br)cc1S(=O)(=O)Nc1cc(Cl)ccc1O,+,i
Cn1c(=O)c2c(SCC(=O)NC(C)(C)C)ccnc2n(C)c1=O,i,i
SMILES,AMPAR-TARP mod,GIRK2 activator
O=C(Nc1cccc(-c2cnc3n2CCC3)c1)c1cc2ccccc2oc1=O,+,i
COc1ccc(-c2noc(-c3cc(-c4cccs4)[nH]n3)n2)cc1,i,i
CCC(C)c1ccccc1OCC(=O)Nc1ccc(S(=O)(=O)Nc2nc(C)cc(C)n2)cc1 (stereo not given),i,i
CCOC(=O)c1oc2cc(OC(=O)c3cccc([N+](=O)[O-])c3)ccc2c(=O)c1-c1ccccc1OC,i,x
Cn1c(=O)c2c(nc3n2CC(c2ccc(F)cc2)=NN3CC(N)=O)n(C)c1=O,+,x
O=C(CCc1csc(NS(=O)(=O)c2ccccc2)n1)Nc1nc2ccccc2s1,i,i
O=C(c1cccs1)N1CCN(c2ncnc3c2nnn3-c2ccc(F)cc2)CC1,i,x
Cc1cc(-c2nnc(NC(=O)C3CCCN(S(=O)(=O)c4cccs4)C3)o2)nn1C (stereo not given),i,i
Cc1cccc(Nc2ccc(N3CCN(C(=O)C4CCCO4)CC3)nn2)n1 (stereo not given),x,i
COc1ccc(C)c2sc(N(CCN3CCOCC3)C(=O)c3ccc(Br)s3)nc12,+,x
COc1ccc(Nc2cc(C)nc(NCCNC(=O)c3nccc(C)n3)n2)cc1,x,i
Cc1ccc(S(=O)(=O)c2cnc(SCC(=O)Nc3ccc(Br)cc3)[nH]c2=O)cc1,i,i
Cn1c(=O)c2cc(C(=O)N3CCN(c4ccccc4)CC3)sc2n(C)c1=O,i,x
COc1ccc(Cl)c(NC(=O)c2nnn(-c3cccc(C(F)(F)F)c3)c2N)c1,i,i
CSc1cccc(NC(=O)c2n[nH]c3ccccc23)c1,i,i
O=C(NCC1(O)CCc2ccccc21)Nc1cccc(C(F)(F)F)c1 (stereo not given),+,i
CC(C)(C)C(=O)NCC(O)c1ccc(C(F)(F)F)cc1 (stereo not given),x,i
Cc1ccccc1-c1ccc(N2CCC(C(=O)Nc3ccc4c(c3)OCO4)CC2)nn1,i,i
COc1ccc(C(=O)NCC2CCN(Cc3ccccc3)CC2)cc1,i,x
Cc1csc(C(=O)Nc2ccc(CC(=O)N3CCC(O)CC3)cc2)c1,i,i
COc1cc(OC)cc(C(=O)Nc2nnc(-c3ccc(OC)cc3OC)o2)c1,i,x

# From PubChem BioAssay
